Data taken from PubChem BioAssay (NCI).
The panel holds about 79,000 compounds, 15% with a hit somewhere; the sample as a whole holds those more often. Activity calls are given as the source filed them. Cut-off read from the data, not from the text of the source: active = growth inhibition above about 70%; inactive = the rest.

Tests used:
[1] = NCI Yeast Anticancer Drug Screen. Data for the mec2-1 strain (AID 157); settings: S. cerevisiae mec2-1 strain, hits give high values
Procedure, shortened: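 Readout is yeast growth inhibition, normalised to vehicle-treated controls, in the mec2-1 strain exposed to compound.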

[2] = NCI Yeast Anticancer Drug Screen. Data for the rad14 strain (AID 159);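 note: 0% = growth of vehicle-treated control cultures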; settings: S. cerevisiae rad14 strain growth inhibition, hits give high values
Procedure, shortened: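 Compound-treated yeast with a defined DNA-repair lesion; growth inhibition normalised to vehicle-treated cultures.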

[3] = NCI Yeast Anticancer Drug Screen. Data for the sgs1 mgt1 strain (AID 161);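 note: 0% = growth of cultures given vehicle only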; settings: S. cerevisiae sgs1 mgt1 strain, hits give high values
Procedure, shortened: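 Yeast cells carrying a defined DNA-repair defect were exposed to test compounds. Growth inhibition was measured relative to vehicle-treated controls.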

[4] = NCI Yeast Anticancer Drug Screen. Data for the CLN2oe strain (AID 163);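 note: 0% = growth of vehicle-only control cultures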; settings: S. cerevisiae CLN2oe strain, hits give high values
Procedure, shortened: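 Values reflect how much compound exposure reduced yeast growth, referenced to vehicle-exposed cells. Assay organism is a strain with a defined genetic change affecting cell-cycle control.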

[5] = NCI Yeast Anticancer Drug Screen. Data for the cln2 rad14 strain (AID 165);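 note: 0% = growth equal to vehicle treated cultures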; settings: S. cerevisiae cln2 rad14 strain, hits give high values
Procedure, shortened: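 Relative to vehicle controls, growth inhibition of compound-treated cln2 rad14 yeast was recorded.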

[6] = NCI Yeast Anticancer Drug Screen. Data for the bub3 strain (AID 167); settings: S. cerevisiae bub3 mutant strain, hits give high values
Procedure, shortened: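 Growth of a checkpoint-deficient yeast mutant is measured after compound exposure. Values represent inhibition relative to vehicle.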

[7] = NCI Yeast Anticancer Drug Screen. Data for the wt2 strain (AID 169);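 note: 0% = growth of vehicle-treated yeast cultures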; settings: S. cerevisiae wt2 strain growth inhibition, hits give high values
Procedure, shortened: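 Values express reduction in yeast growth under compound treatment, referenced to vehicle-treated cells.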

[8] = NCI Yeast Anticancer Drug Screen. Data for the mlh1 strain (AID 171);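 note: 0% = growth of vehicle-treated control cultures of the same strain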; settings: S. cerevisiae mlh1 strain growth inhibition, hits give high values
Procedure, shortened: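 Steps: expose the defined-mutant yeast strain to compound; expose a parallel culture to vehicle; measure growth; express compound effect as inhibition relative to the vehicle culture.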

[9] = NCI Yeast Anticancer Drug Screen. Data for the sgs1 strain (AID 173);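 note: 0% = growth of vehicle-only control cultures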; settings: S. cerevisiae sgs1 mutant, hits give high values
Procedure, shortened: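 Treat defined-mutant yeast with compound; measure growth; calculate inhibition relative to vehicle-treated cells.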

[10] = NCI Yeast Anticancer Drug Screen. Data for the mlh1 rad18 strain (AID 175); settings: S. cerevisiae mlh1 rad18 strain growth inhibition, hits give high values
Procedure, shortened: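 Test agents were incubated with a yeast strain of defined genotype (DNA damage repair defect). Inhibition of growth was derived by comparison with vehicle-exposed cultures.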

[11] = NCI Yeast Anticancer Drug Screen. Data for the rad18 strain (AID 177); settings: S. cerevisiae rad18 mutant growth inhibition, hits give high values
Procedure, shortened: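 A genetically defined yeast mutant impaired in DNA damage repair was treated with test compounds, then its growth was measured against cultures receiving vehicle alone.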

[12] = NCI Yeast Anticancer Drug Screen. Data for the rad52 strain (AID 147);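 note: 0% = growth of vehicle-treated control cultures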; settings: S. cerevisiae rad52 mutant growth inhibition, hits give high values
Procedure, shortened: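 Screen used a yeast mutant impaired in DNA repair. After compound exposure, growth was measured. Values reflect inhibition compared with vehicle-treated cells.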

[13] = NCI Yeast Anticancer Drug Screen. Data for the rad50EPP+ strain (AID 151);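 note: 0% = growth of vehicle-treated control cultures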; settings: S. cerevisiae rad50 mutant strain, hits give high values
Procedure, shortened: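 Exposing the rad50EPP+ strain to each compound, growth was compared with vehicle-only cultures to give inhibition.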

[14] = NCI Yeast Anticancer Drug Screen. Data for the mgt1 strain (AID 153); settings: S. cerevisiae mgt1 mutant growth inhibition, hits give high values
Procedure, shortened: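 Genetically defined yeast (mgt1) treated with compound; inhibition of growth expressed against vehicle-treated controls.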

[15] = NCI Yeast Anticancer Drug Screen. Data for the rad50 strain (AID 155);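 note: 0% = growth of vehicle-only cultures of the same strain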; settings: S. cerevisiae rad50 strain growth inhibition, hits give high values
Procedure, shortened: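 Compounds were tested on a yeast strain with an engineered DNA damage repair alteration; the reported value is growth inhibition normalised to vehicle treatment.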

[16] = at 5.0 µM (retest, dose inferred, filed as 0.5)
[17] = at 50.0 µM (retest, dose inferred, filed as 5.0)

Measured: growth inhibition

CC(C)/C(Cl)=N\OC(=O)Nc1cccc(Cl)c1
inactive: [1]; at 100.0 µM 1% | [2]; at 1.2 µM 0% | [2]; at 3.7 µM 2% | [2]; at 11.0 µM 0% | [2]; at 33.0 µM 4% | [2]; at 100.0 µM 6% | [3]; [16] -17% | [4]; at 1.2 µM -4% | [4]; at 3.7 µM -3% | [4]; at 11.0 µM -6% | [4]; at 33.0 µM -3% | [4]; at 100.0 µM 10% | [5]; [16] -3% | [5]; [17] 19% | [6]; at 1.2 µM 1% | [6]; at 3.7 µM 4% | [6]; [16] -29% | [6]; at 11.0 µM 10% | [6]; at 33.0 µM 12% | [6]; at 100.0 µM 10% | [7]; at 1.2 µM -2% | [7]; at 3.7 µM -3% | [7]; at 11.0 µM -2% | [7]; at 33.0 µM -4% | [7]; at 100.0 µM 0% | [8]; at 1.2 µM -1% | [8]; at 3.7 µM -7% | [8]; at 11.0 µM 0% | [8]; at 33.0 µM 0% | [8]; at 100.0 µM -2% | [9]; at 1.2 µM 0% | [9]; at 3.7 µM 1% | [9]; at 11.0 µM 2% | [9]; at 33.0 µM 1% | [9]; at 100.0 µM 2% | [10]; [16] -12% | [10]; [17] 22% | [11]; at 1.2 µM -7% | [11]; at 3.7 µM -8% | [11]; at 11.0 µM -10% | [11]; at 33.0 µM -24% | [11]; at 100.0 µM -1%
active: [3]; [17] 83% | [3]; at 50.0 µM 85.2% | [5]; at 50.0 µM 72.3% | [6]; [17] 88% | [6]; at 50.0 µM 82.3% | [10]; at 50.0 µM 77.5%

COc1cc2ccc(/C=C\[N+](=O)[O-])cc2cc1OC
active: [12]; at 11.0 µM 70% | [12]; at 33.0 µM 97% | [12]; at 100.0 µM 94% | [13]; at 11.0 µM 83% | [13]; at 33.0 µM 98% | [13]; at 100.0 µM 96% | [14]; at 33.0 µM 97% | [14]; at 100.0 µM 95% | [15]; at 33.0 µM 96% | [15]; [17] 99% | [15]; at 50.0 µM 91% | [15]; at 100.0 µM 94% | [1]; at 33.0 µM 97% | [1]; [17] 99% | [1]; at 50.0 µM 90.5% | [1]; at 100.0 µM 95% | [2]; at 33.0 µM 97% | [2]; at 100.0 µM 95% | [3]; [17] 85% | [3]; at 50.0 µM 90.7% | [4]; at 33.0 µM 91% | [4]; at 100.0 µM 95% | [5]; at 50.0 µM 86.1% | [6]; at 33.0 µM 85% | [6]; at 50.0 µM 91.9% | [6]; at 100.0 µM 95% | [7]; at 33.0 µM 98% | [7]; at 100.0 µM 97% | [8]; at 33.0 µM 98% | [8]; at 100.0 µM 97% | [9]; at 33.0 µM 98% | [9]; at 100.0 µM 97% | [10]; [17] 98% | [10]; at 50.0 µM 92.3% | [11]; at 33.0 µM 97% | [11]; at 100.0 µM 93%
inactive: [12]; at 1.2 µM 1% | [12]; at 3.7 µM 13% | [13]; at 1.2 µM 18% | [13]; at 3.7 µM 39% | [14]; at 1.2 µM -18% | [14]; at 3.7 µM -23% | [14]; at 11.0 µM 24% | [15]; at 1.2 µM -5% | [15]; at 3.7 µM 26% | [15]; [16] 44% | [15]; at 11.0 µM 51% | [1]; at 1.2 µM 10% | [1]; at 3.7 µM -34% | [1]; [16] 29% | [1]; at 11.0 µM 38% | [2]; at 1.2 µM -26% | [2]; at 3.7 µM -39% | [2]; at 11.0 µM -18% | [3]; [16] 11% | [4]; at 1.2 µM 12% | [4]; at 3.7 µM 0% | [4]; at 11.0 µM -4% | [5]; [16] -14% | [5]; [17] -25% | [6]; at 1.2 µM -30% | [6]; at 3.7 µM -21% | [6]; [16] 17% | [6]; at 11.0 µM -22% | [6]; [17] 53% | [7]; at 1.2 µM -14% | [7]; at 3.7 µM 4% | [7]; at 11.0 µM 22% | [8]; at 1.2 µM -36% | [8]; at 3.7 µM -36% | [8]; at 11.0 µM 19% | [9]; at 1.2 µM -4% | [9]; at 3.7 µM 16% | [9]; at 11.0 µM 47% | [10]; [16] 45% | [11]; at 1.2 µM -17% | [11]; at 3.7 µM -33% | [11]; at 11.0 µM 18%
